In the library only some 4.7% were active in any assay of this set; here they are far more common.
ADAM17 inh: inhibitors of human ADAM17 | recombinant ADAM17, EDANS/DABCYL FRET peptide cleavage | actives 0.83% (n = 370,000) | P78536 | inhibition, % at 6.95 µM;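 active = inhibition above the mean of compounds lying between control limits plus 3 SD, set per campaign, cut at about 8.5% in these data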
MPTP block: permeability transition pore inhibition | isolated mouse mitochondria, Ca2+ swelling absorbance, 30 min | inhibition, % at 10 µM | actives 1.4% (n = 360,000);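 active = inhibition of 50% or more, scaled per plate between neutral and stimulator controls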
Pemphigus Ab inh: blocks pemphigus antibody binding to human desmoglein-3 | P32926 | DSG3-coupled beads, scFv-anti-DSG3-GFP binding, flow cytometry; active compounds read low | binding (percent of control), % at 10 µM | actives 0.48% (n = 310,000) | AID 588358;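 active = binding more than 3 SD below its plate's average and above zero; inconclusive = below that plate limit but binding exactly zero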;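 note: hits lower antibody fragment binding to DSG3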
rCAG binder: r(CAG) repeat RNA binding | TO-PRO-1 dye displacement fluorescence | inhibition, % at 3 µM | actives 1.3% (n = 370,000);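 active = inhibition above the plate cutoff, the mean of all test compounds on that plate plus 3 SD, cut at about 35% in these data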;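 note: higher means more dye released from RNA so lower well fluorescence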
KLK7 zymogen act: activates the human kallikrein-7 zymogen | activation, % at 7 µM | P49862 | AID 652039 | purified proKLK7, EDANS-DABCYL substrate fluorescence; 100% is mature enzyme control, 0% vehicle | actives 0.9% (n = 370,000);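 active = activation above the mean of all tested compounds plus 3 SD, computed per campaign excluding outliers beyond control limits, cut at about 13% in these data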
ADAM10 inh: inhibitors of human ADAM10. O14672. recombinant ADAM10, EDANS/DABCYL FRET peptide cleavage, 3 h. inhibition, % at 7 µM. actives 0.62% (n = 370,000). AID 720582;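 active = inhibition above a per-campaign cutoff equal to the mean of compounds falling between control-based bounds plus 3 SD, cut at about 20% in these data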
Target sequence (O14672 214-748 limits assumed): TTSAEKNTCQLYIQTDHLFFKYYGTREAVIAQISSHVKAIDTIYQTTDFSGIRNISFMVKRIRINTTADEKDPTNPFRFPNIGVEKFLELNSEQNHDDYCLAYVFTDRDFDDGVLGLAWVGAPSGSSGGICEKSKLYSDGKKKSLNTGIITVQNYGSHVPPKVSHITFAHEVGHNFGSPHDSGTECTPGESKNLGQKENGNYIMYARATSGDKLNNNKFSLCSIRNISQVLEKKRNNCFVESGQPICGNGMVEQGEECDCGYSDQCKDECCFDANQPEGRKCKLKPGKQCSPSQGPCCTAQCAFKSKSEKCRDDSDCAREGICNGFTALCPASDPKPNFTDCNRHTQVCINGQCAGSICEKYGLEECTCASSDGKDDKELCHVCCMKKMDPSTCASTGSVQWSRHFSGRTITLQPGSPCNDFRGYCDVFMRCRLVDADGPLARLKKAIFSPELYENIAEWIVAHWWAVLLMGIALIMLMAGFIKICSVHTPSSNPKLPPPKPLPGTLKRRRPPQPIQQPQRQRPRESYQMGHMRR
ADAM10 confirm: human ADAM10 inhibition, confirmation. shares compounds with ADAM10 inh. AID 743208. inhibition, % at 6.95 µM. actives 1% (n = 2,100). ADAM10 QFRET peptide cleavage, EDANS fluorescence;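 active = inhibition above about 20% chosen separately for each screening run, limit read from the data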
ADAM17 counter: counter-screen for ADAM10 exosite inhibitors: inhibitors of human ADAM17; shares compounds with ADAM10 inh; ADAM17 QFRET peptide cleavage, EDANS fluorescence; inhibition, % at 6.95 µM; actives 0.5% (n = 2,100); AID 743214;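 active = mean triplicate inhibition above the solvent-only control wells' mean plus 3 SD, cut at about 12% in these data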
ADAM10 counter: inhibits human ADAM10 in ADAM17 exosite counter-screen; shares compounds with ADAM17 inh; recombinant ADAM10, EDANS/DABCYL FRET peptide cleavage, 3 h; inhibition, % at 6.95 µM; actives 47% (n = 2,900);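 active = mean inhibition over the triplicate runs exceeds the activity threshold set in the earlier primary screen, cut at about 20% in these data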
ADAM17 confirm: confirmation of inhibitors of human ADAM17 | shares compounds with ADAM17 inh | recombinant ADAM17, EDANS/DABCYL QFRET peptide cleavage | inhibition, % at 6.95 µM | actives 65% (n = 2,900) | AID 743257;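 active = mean inhibition across replicates above the hit cutoff set in the primary screen, cut at about 8.5% in these data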
Hits are given with their value.

Results for CCCCOC(=O)c1ccc(NC(=O)c2c(Cl)ccc(Cl)c2OC)cc1 ?
ADAM17 inh: 9.3; MPTP block: inactive; rCAG binder: inactive; KLK7 zymogen act: inactive; ADAM10 inh: 22.2; ADAM10 confirm: inactive; ADAM17 counter: inactive; ADAM10 counter: 22.0; ADAM17 confirm: 13.6

What do the screens show for `C[C@@H](NC(=O)c1nc[nH]c1C(=O)N[C@@H](CCCCNC(=O)OC(C)(C)C)C(=O)OC(C)(C)C)c1ccccc1`?
ADAM17 inh: 22; MPTP block: inactive; Pemphigus Ab inh: inactive; rCAG binder: inactive; KLK7 zymogen act: inactive; ADAM10 inh: 43; ADAM10 confirm: inactive; ADAM17 counter: inactive; ADAM10 counter: 37; ADAM17 confirm: 16

Results for COc1ccc(N2CCC(CNC(=S)Nc3cccc(OC)c3)C2)cc1 (stereo not given) ?
ADAM17 inh: 8.8; rCAG binder: inactive; KLK7 zymogen act: inactive; ADAM10 inh: 20; ADAM10 confirm: inactive; ADAM17 counter: inactive; ADAM10 counter: inactive; ADAM17 confirm: 11

How did COc1cccc(C=NN(C)c2c([N+](=O)[O-])cc(C(F)(F)F)cc2[N+](=O)[O-])c1O do in these assays?
ADAM17 inh: 12; MPTP block: inactive; rCAG binder: inactive; KLK7 zymogen act: inactive; ADAM10 inh: 24; ADAM10 confirm: inactive; ADAM17 counter: inactive; ADAM10 counter: 27; ADAM17 confirm: 16

Results for CCc1nc2ccc(C(=O)Nc3ccc(OC)c(OC)c3)cn2c1N(CC)Cc1cccc(Br)c1 ?
ADAM17 inh: 12; MPTP block: inactive; rCAG binder: inactive; KLK7 zymogen act: inactive; ADAM10 inh: 26; ADAM10 confirm: inactive; ADAM17 counter: inactive; ADAM10 counter: inactive; ADAM17 confirm: 9.8

How did Oc1ccccc1C1SC(c2ccccc2O)SC(c2ccccc2O)S1 (stereo not given) do in these assays?
ADAM17 inh: 11; MPTP block: inactive; Pemphigus Ab inh: inactive; rCAG binder: inactive; KLK7 zymogen act: inactive; ADAM10 inh: 35; ADAM10 confirm: inactive; ADAM17 counter: inactive; ADAM10 counter: 42; ADAM17 confirm: 23

Results for O=C(O)CCCC(=O)OCCCc1cc2ccccc2c(=O)o1 ?
ADAM17 inh: inactive; rCAG binder: inactive; KLK7 zymogen act: inactive; ADAM10 inh: inactive

Results for COC(=O)[C@]12C[C@H](CC(=O)NCc3cccc4ccccc34)C(=O)N(Cc3ccco3)C1=C[C@H](C1CCCC1)O[C@@H]2C ?
ADAM17 inh: 14; rCAG binder: inactive; KLK7 zymogen act: inactive; ADAM10 inh: 22; ADAM10 confirm: inactive; ADAM17 counter: inactive; ADAM10 counter: 34; ADAM17 confirm: 17

Results for COC(=O)c1cc2cc(NS(=O)(=O)c3ccc(C)cc3)ccc2s1 ?
ADAM17 inh: 15; MPTP block: inactive; Pemphigus Ab inh: inactive; rCAG binder: inactive; KLK7 zymogen act: inactive; ADAM10 inh: 28; ADAM10 confirm: inactive; ADAM17 counter: inactive; ADAM10 counter: inactive; ADAM17 confirm: 10

How did Cc1nc2c(OCCOc3ccc(F)cc3)cccn2c1N(C)C(=O)CCC1CCCC1 do in these assays?
ADAM17 inh: inactive; MPTP block: inactive; rCAG binder: inactive; KLK7 zymogen act: inactive; ADAM10 inh: inactive

How did CCCN(C(=O)C1CCCN(c2ncnc3c2nc2n3CCCCC2)C1)c1ccccc1C (stereo not given) do in these assays?
ADAM17 inh: inactive; rCAG binder: inactive; KLK7 zymogen act: inactive; ADAM10 inh: inactive

What do the screens show for `COC(=O)[C@]12C[C@H](CC(=O)NCCCCc3ccccc3)C(=O)N(CCc3ccc(OC)c(OC)c3)C1=C[C@H](C(C)(C)C)O[C@@H]2C`?
ADAM17 inh: 9.0; rCAG binder: inactive; KLK7 zymogen act: inactive; ADAM10 inh: 27.1; ADAM10 confirm: inactive; ADAM17 counter: inactive; ADAM10 counter: 24.3; ADAM17 confirm: 13.3

Results for OC(CN1CCCCC1)CN(c1ccccc1)c1ccccc1 (stereo not given) ?
ADAM17 inh: inactive; MPTP block: inactive; rCAG binder: inactive; KLK7 zymogen act: inactive; ADAM10 inh: inactive

What do the screens show for `Cc1cc2oc(=O)cc(-c3ccccc3)c2c(C)c1-c1ccc(O)cc1`?
ADAM17 inh: 16.1; MPTP block: inactive; Pemphigus Ab inh: inactive; rCAG binder: inactive; KLK7 zymogen act: inactive; ADAM10 inh: 33.1; ADAM10 confirm: inactive; ADAM17 counter: inactive; ADAM10 counter: inactive; ADAM17 confirm: 12.7

How did C[C@H](CO)N1C[C@H](C)[C@@H](CN(C)S(=O)(=O)c2ccccc2)Oc2ccc(NC(=O)Nc3ccc(C(F)(F)F)cc3)cc2C1=O do in these assays?
ADAM17 inh: 8.8; MPTP block: inactive; Pemphigus Ab inh: inactive; rCAG binder: inactive; KLK7 zymogen act: inactive; ADAM10 inh: 33; ADAM10 confirm: inactive; ADAM17 counter: inactive; ADAM10 counter: 40; ADAM17 confirm: 24

What do the screens show for `CCCNC(C)C(=O)Nc1c(C)csc1C(=O)OC` (stereo not given)?
ADAM17 inh: inactive; MPTP block: inactive; Pemphigus Ab inh: inactive; rCAG binder: inactive; KLK7 zymogen act: inactive; ADAM10 inh: inactive

How did CCOc1ccccc1NC(=O)COC(=O)C(CC)c1ccccc1 (stereo not given) do in these assays?
ADAM17 inh: 11.4; MPTP block: inactive; Pemphigus Ab inh: inactive; rCAG binder: inactive; KLK7 zymogen act: inactive; ADAM10 inh: 21.7; ADAM10 confirm: inactive; ADAM17 counter: inactive; ADAM10 counter: inactive; ADAM17 confirm: inactive

What do the screens show for `C[C@H](CO)N1C[C@H](C)[C@@H](CN(C)C(=O)Nc2ccccc2)Oc2c(NC(=O)Nc3ccc(C(F)(F)F)cc3)cccc2C1=O`?
ADAM17 inh: 12; MPTP block: inactive; Pemphigus Ab inh: inactive; rCAG binder: inactive; KLK7 zymogen act: inactive; ADAM10 inh: 26; ADAM10 confirm: inactive; ADAM17 counter: inactive; ADAM10 counter: 37; ADAM17 confirm: 19

Results for Fc1cccc(Cl)c1CSc1nnc(CNc2ccccc2)o1 ?
ADAM17 inh: 13.7; MPTP block: inactive; Pemphigus Ab inh: inactive; rCAG binder: inactive; KLK7 zymogen act: inactive; ADAM10 inh: 24.3; ADAM10 confirm: inactive; ADAM17 counter: inactive; ADAM10 counter: inactive; ADAM17 confirm: inactive

High-throughput results deposited in PubChem by several laboratories.
